# Experimental data from PubChem BioAssay (EPA / NIEHS).
# Results filed as inconclusive are left out. Active and inactive are the calls of the source. How the source made its calls, unless noted: active means hit-call score of the fitted dose curve at least 0.9, where 1 is the maximum; inactive means score below 0.9.
# Assays:
# [1] = ATG_Sox_CIS: Attagene CIS-FACTORIAL HepG2 Assay for human SRY-box transcription factor (SOX) (AID 2282960); settings: HepG2 Attagene cis-factorial SOX reporter, mRNA; actives raise or lower the signal
# Method in brief: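 Measures mRNA induction of a SOX1-associated reporter in HepG2 after 24 h dosing. Fluorescently labelled RT-PCR fragments are separated by capillary electrophoresis, and gain or loss relative to DMSO control is fitted.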
# [2] = target: Transcription factor Sp1 (Homo sapiens) (UniProt P08047); test: ATG_Sp1_CIS: Attagene CIS-FACTORIAL HepG2 Assay for human Specificity Protein 1 (Sp1) (AID 2282961); settings: HepG2 Sp1 cis-reporter transcription, actives raise or lower the signal
# Transcription factor Sp1 (Homo sapiens), sequence (P08047 whole entry, looked up): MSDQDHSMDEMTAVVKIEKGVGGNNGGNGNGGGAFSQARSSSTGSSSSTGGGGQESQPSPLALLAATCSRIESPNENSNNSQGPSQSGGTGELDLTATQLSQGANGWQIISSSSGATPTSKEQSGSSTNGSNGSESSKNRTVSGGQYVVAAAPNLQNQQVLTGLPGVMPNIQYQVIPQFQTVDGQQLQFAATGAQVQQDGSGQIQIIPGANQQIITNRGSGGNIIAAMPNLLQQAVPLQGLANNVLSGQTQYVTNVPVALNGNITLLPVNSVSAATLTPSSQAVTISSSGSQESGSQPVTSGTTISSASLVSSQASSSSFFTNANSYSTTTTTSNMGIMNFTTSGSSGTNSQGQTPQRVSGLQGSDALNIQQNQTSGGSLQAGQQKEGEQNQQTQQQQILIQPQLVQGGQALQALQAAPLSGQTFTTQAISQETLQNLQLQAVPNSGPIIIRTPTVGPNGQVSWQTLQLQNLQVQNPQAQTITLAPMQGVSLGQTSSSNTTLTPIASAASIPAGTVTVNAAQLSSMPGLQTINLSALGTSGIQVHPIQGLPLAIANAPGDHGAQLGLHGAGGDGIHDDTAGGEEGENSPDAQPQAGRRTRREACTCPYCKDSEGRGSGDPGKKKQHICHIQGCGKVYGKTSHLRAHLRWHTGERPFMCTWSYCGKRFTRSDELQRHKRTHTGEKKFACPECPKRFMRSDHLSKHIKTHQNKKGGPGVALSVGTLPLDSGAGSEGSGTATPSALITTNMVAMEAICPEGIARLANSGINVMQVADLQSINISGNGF
# Method in brief: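 Cells: HepG2, transiently transfected with cis-regulated multiplexed reporters. Exposure: 24 h. Detection: reporter transcripts amplified, fluorescently labeled, restriction-digested and sized by capillary electrophoresis. Analysis: bidirectional fit relative to DMSO.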
# [3] = target: Signal transducer and activator of transcription 3 (Homo sapiens) (UniProt P40763); test: ATG_STAT3_CIS: Attagene CIS-FACTORIAL HepG2 Assay for human Signal Transducer and Activator of Transcription 3 (STAT3) (AID 2282963); settings: HepG2, Attagene cis-factorial STAT3 reporter transcription; actives raise or lower the signal
# Signal transducer and activator of transcription 3 (Homo sapiens), sequence (P40763 whole entry, looked up): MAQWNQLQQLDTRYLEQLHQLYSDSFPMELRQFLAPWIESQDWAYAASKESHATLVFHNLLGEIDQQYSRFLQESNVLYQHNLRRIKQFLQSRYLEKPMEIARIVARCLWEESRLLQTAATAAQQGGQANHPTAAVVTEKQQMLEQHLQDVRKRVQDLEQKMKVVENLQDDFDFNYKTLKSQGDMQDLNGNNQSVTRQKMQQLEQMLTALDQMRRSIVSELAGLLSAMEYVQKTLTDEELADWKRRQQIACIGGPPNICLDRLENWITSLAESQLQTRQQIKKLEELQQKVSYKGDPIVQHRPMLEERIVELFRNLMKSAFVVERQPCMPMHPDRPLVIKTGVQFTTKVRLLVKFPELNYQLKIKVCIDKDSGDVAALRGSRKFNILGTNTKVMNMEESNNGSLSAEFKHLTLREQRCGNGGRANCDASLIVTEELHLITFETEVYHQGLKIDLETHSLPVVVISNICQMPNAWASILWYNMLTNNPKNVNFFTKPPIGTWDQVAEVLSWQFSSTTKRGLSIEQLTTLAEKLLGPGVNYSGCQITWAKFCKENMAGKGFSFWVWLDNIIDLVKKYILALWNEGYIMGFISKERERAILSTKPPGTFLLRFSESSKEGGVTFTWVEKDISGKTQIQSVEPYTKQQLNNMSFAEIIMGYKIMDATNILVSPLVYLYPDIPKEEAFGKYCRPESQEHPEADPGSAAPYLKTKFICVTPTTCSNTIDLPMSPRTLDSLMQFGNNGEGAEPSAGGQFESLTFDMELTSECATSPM
# Method in brief: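 Cis-factorial format: endogenous transcription factors in HepG2 drive transfected reporter units. After 24 h treatment, reporter RNA was reverse-transcribed, amplified, FAM-labelled and HpaI-digested before CE analysis; activity scored in both directions against DMSO.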
# [4] = ATG_TA_CIS: Attagene CIS-FACTORIAL HepG2 Assay for human TA Basal Promoter (AID 2282964); settings: HepG2 Attagene CIS-factorial TA basal promoter reporter; actives raise or lower the signal
# Method in brief: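 Multiplexed mRNA reporter assay, HepG2, 24 h. Reporter cDNA amplified, 6-FAM primer-extended, HpaI-cut, CE-sized; DMSO = negative control and baseline.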
# [5] = ATG_TCF_b_cat_CIS: Attagene CIS-FACTORIAL HepG2 Assay for human T-Cell-Factor with beta-catenin (TCF/b-cat) (AID 2282965); settings: HepG2 TCF/beta-catenin cis-reporter transcription, actives raise or lower the signal
# Method in brief: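 Measured: reporter mRNA in HepG2 transiently transfected with cis-promoter reporter units, 24 h after chemical addition. Fitting was bidirectional, DMSO as negative control.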
# [6] = ATG_TAL_CIS: Attagene CIS-FACTORIAL HepG2 Assay for human TAL Basal Promoter (AID 2282966); settings: HepG2 Attagene cis-factorial TAL promoter reporter; actives raise or lower the signal;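 further: background control endpoint measuring basal TAL promoter reporter mRNA not a specific factor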
# Method in brief: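 Background-control endpoint: basal TAL promoter reporter transcripts in transiently transfected HepG2, measured 24 h after dosing. Read-out by RT-PCR with fluorescent primer extension and capillary electrophoresis; gain or loss of signal fitted relative to DMSO.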
# [7] = ATG_TGFb_CIS: Attagene CIS-FACTORIAL HepG2 Assay for human Transforming Growth Factor (TGF) (AID 2282967); settings: HepG2 Attagene CIS TGFb reporter, mRNA transcription; actives raise or lower the signal
# Method in brief: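 Transcript-level reporter readout: HepG2 transfectants, 24 h exposure, RNA to cDNA, reporter-specific PCR, fluorescent primer extension, capillary sizing against ROX standards. Gain- or loss-of-signal relative to DMSO.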
# [8] = ATG_VDRE_CIS: Attagene CIS-FACTORIAL HepG2 Assay for human Vitamin D Receptor Element (VDRE) (AID 2282968); settings: HepG2 VDRE cis-reporter transcription, actives raise or lower the signal
# Method in brief: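 Measures endogenous factor activity through cis-element-driven reporter transcripts in transiently transfected HepG2. Cells are treated 24 h; reporter mRNA is quantified by RT-PCR and capillary electrophoresis; fitting is bidirectional.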
# [9] = target: Estrogen receptor (Homo sapiens) (UniProt P03372); test: ATG_ERa_TRANS: Attagene TRANS-FACTORIAL HepG2 Assay for human Estrogen Receptor alpha (ERa) (AID 2282970; active means hit-call score of the fitted dose curve at least 0.9, where 1 is the maximum); settings: HepG2 Attagene TRANS ERa GAL4 reporter, mRNA
# Estrogen receptor (Homo sapiens), sequence (P03372 whole entry, looked up, the tested form may be a part): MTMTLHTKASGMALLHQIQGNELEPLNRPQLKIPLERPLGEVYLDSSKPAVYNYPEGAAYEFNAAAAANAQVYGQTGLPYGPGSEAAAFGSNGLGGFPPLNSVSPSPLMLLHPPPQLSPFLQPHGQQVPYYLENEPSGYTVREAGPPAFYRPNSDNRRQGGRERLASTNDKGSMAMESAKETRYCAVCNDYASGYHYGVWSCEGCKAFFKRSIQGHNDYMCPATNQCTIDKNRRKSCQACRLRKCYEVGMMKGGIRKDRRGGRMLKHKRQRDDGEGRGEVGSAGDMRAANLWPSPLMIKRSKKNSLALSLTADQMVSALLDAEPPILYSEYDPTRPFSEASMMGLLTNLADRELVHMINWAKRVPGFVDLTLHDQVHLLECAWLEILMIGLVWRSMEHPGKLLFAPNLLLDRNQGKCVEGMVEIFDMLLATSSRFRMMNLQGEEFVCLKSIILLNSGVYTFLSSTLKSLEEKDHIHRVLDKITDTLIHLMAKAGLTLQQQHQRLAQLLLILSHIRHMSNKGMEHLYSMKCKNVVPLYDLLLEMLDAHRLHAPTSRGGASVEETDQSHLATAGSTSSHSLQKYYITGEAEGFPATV
# Method in brief: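 Reporter transcripts were measured 24 h after dosing by RT-PCR with fluorescent primer extension and capillary electrophoresis. The system is transiently transfected HepG2 expressing exogenous NR-Gal4 chimeras driving GAL4-UAS reporters; DMSO is the baseline.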
# [10] = target: X-box-binding protein 1 (Homo sapiens) (UniProt P17861); test: ATG_Xbp1_CIS: Attagene CIS-FACTORIAL HepG2 Assay for human X-box Binding Protein 1 (XBP1) (AID 2282972); settings: HepG2 XBP1 cis-element reporter, Attagene multiplex; actives raise or lower the signal
# X-box-binding protein 1 (Homo sapiens), sequence (P17861 whole entry, looked up): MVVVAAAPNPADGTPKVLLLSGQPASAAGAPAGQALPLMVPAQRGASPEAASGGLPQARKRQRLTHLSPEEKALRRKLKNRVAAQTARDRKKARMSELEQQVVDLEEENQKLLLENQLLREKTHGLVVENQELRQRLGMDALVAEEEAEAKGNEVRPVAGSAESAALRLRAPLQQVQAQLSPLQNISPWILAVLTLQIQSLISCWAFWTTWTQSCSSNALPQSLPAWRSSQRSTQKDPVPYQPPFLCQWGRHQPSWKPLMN
# Method in brief: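 Reporter transcripts were quantified by RT-PCR with fluorescent primer extension and capillary electrophoresis after 24 h chemical exposure. Cells: transiently transfected HepG2 carrying cis-regulated reporter constructs; data fitted bidirectionally relative to DMSO.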
# [11] = ATG_M_19_TRANS: Attagene TRANS-FACTORIAL HepG2 Assay for M19 Transcription Factor (Internal Marker) (AID 2282974; active means hit-call score of the fitted dose curve at least 0.9, where 1 is the maximum); settings: HepG2 Attagene TRANS-FACTORIAL M19 internal marker reporter
# Method in brief: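 Reporter mRNA induction was measured in transfected HepG2 cells 24 h after dosing. Endpoint fitted upward relative to DMSO and serves as a background control within the multiplexed TRANS panel.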
# [12] = target: Bile acid receptor (Homo sapiens) (UniProt Q96RI1); test: ATG_FXR_TRANS: Attagene TRANS-FACTORIAL HepG2 Assay for Farnesoid X Receptor (FXR) (AID 2282979; active means hit-call score of the fitted dose curve at least 0.9, where 1 is the maximum;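 further: hits raise reporter mRNA above DMSO so AC50 marks FXR activation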); settings: HepG2 Attagene TRANS FXR-GAL4 reporter transcription
# Bile acid receptor (Homo sapiens), sequence (Q96RI1 whole entry, looked up, the tested form may be a part): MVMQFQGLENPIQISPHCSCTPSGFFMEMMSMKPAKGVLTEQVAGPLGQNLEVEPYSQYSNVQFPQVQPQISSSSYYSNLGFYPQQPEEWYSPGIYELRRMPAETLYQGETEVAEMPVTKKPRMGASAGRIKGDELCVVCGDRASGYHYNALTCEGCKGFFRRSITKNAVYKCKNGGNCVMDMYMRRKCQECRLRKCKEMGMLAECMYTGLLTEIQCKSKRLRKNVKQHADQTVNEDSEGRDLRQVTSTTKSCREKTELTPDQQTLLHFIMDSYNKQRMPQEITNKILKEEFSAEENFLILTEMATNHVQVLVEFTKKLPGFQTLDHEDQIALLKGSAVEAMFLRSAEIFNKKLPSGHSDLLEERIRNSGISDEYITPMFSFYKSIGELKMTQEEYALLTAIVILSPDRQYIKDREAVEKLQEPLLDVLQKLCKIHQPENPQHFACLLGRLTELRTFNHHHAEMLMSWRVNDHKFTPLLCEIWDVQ
# Method in brief: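 Reporter transcripts from transfected HepG2 cells were measured 24 h after dosing, using RT-PCR with capillary electrophoresis of 6-FAM-labelled fragments. The read-out reflects activity of exogenous FXR-Gal4 chimera on GAL4-UAS units, with induction relative to DMSO.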
# [13] = ATG_SREBP_CIS: Attagene CIS-FACTORIAL HepG2 Assay for human Sterol Regulatory Element Binding (SREBP) (AID 2282962); settings: HepG2 Attagene cis-factorial SREBP reporter, mRNA; actives raise or lower the signal
# Method in brief: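 Endogenous SREBP activity read as cis-element-driven reporter transcript in transiently transfected HepG2, 24 h post-dosing; quantified via RT-PCR plus capillary electrophoresis of fluorescent fragments. Gain or loss of signal fitted relative to DMSO baseline.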
# [14] = target: Nuclear receptor subfamily 1 group I member 3 (Homo sapiens) (UniProt Q14994); test: ATG_CAR_TRANS: Attagene TRANS-FACTORIAL HepG2 Assay for human Constitutive Androstane Receptor (CAR) (AID 2282969; active means hit-call score of the fitted dose curve at least 0.9, where 1 is the maximum;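 further: activators raise reporter mRNA above DMSO so AC50 marks induction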); settings: HepG2 Attagene TRANS-FACTORIAL CAR reporter
# Nuclear receptor subfamily 1 group I member 3 (Homo sapiens), sequence (Q14994 whole entry, looked up, the tested form may be a part): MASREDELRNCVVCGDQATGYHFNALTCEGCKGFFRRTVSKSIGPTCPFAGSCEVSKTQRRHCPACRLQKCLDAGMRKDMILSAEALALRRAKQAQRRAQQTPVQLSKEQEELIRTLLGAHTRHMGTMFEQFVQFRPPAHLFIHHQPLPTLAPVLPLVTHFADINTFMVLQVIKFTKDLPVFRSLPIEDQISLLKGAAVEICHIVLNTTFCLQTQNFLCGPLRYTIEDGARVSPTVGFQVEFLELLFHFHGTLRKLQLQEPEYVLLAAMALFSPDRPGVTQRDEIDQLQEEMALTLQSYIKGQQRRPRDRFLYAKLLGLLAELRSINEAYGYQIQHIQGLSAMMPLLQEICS
# Method in brief: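 Signal is reporter mRNA induction relative to DMSO, measured 24 h after dosing by RT-PCR with fluorescent primer extension and capillary electrophoresis. Human HepG2 liver cells carried transiently transfected chimeric NR-Gal4/GAL4-UAS reporter constructs.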
# [15] = ATG_GAL4_TRANS: Attagene TRANS-FACTORIAL HepG2 Assay for GAL4 (Internal Marker) (AID 2282976; active means hit-call score of the fitted dose curve at least 0.9, where 1 is the maximum); settings: HepG2 Attagene TRANS GAL4 internal marker reporter
# Method in brief: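 In transfected human HepG2 liver cells dosed 24 h, GAL4 reporter mRNA serves as a baseline marker. Detection by RT-PCR with fluorescent capillary electrophoresis, activity fitted upward relative to DMSO.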
# [16] = target: Oxysterols receptor LXR-alpha (Homo sapiens) (UniProt Q13133); test: ATG_LXRa_TRANS: Attagene TRANS-FACTORIAL HepG2 Assay for human Liver X Receptor alpha (LXRa) (AID 2282980; active means hit-call score of the fitted dose curve at least 0.9, where 1 is the maximum); settings: HepG2 Attagene TRANS reporter, LXRa transactivation
# Oxysterols receptor LXR-alpha (Homo sapiens), sequence (Q13133 whole entry, looked up, the tested form may be a part): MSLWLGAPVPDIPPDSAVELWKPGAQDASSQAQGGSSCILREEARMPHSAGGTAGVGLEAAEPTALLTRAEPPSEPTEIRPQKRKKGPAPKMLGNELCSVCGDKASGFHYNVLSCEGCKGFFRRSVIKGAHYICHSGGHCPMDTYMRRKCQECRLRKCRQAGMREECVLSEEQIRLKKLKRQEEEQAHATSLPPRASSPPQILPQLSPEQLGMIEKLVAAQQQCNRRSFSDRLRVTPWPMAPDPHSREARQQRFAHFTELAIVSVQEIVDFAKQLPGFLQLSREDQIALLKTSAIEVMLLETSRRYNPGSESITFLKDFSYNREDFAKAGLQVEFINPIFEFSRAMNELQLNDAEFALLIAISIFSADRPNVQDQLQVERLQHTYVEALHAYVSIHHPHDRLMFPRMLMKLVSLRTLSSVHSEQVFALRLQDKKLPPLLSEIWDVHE
# Method in brief: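 Chemical-induced reporter mRNA measured by RT-PCR with fluorescent labelling and capillary electrophoresis after 24 h dosing of transiently transfected HepG2 cells expressing exogenous NR-Gal4 chimeras; increases scored against DMSO baseline.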
# [17] = target: Steroid hormone receptor ERR1 (Homo sapiens) (UniProt P11474); test: ATG_ERRa_TRANS: Attagene TRANS-FACTORIAL HepG2 Assay for human Estrogen-Related Receptor alpha (ERRa) (AID 2282971; active means hit-call score of the fitted dose curve at least 0.9, where 1 is the maximum); settings: HepG2 Attagene TRANS reporter, ERRa transactivation
# Steroid hormone receptor ERR1 (Homo sapiens), sequence (P11474 whole entry, looked up, the tested form may be a part): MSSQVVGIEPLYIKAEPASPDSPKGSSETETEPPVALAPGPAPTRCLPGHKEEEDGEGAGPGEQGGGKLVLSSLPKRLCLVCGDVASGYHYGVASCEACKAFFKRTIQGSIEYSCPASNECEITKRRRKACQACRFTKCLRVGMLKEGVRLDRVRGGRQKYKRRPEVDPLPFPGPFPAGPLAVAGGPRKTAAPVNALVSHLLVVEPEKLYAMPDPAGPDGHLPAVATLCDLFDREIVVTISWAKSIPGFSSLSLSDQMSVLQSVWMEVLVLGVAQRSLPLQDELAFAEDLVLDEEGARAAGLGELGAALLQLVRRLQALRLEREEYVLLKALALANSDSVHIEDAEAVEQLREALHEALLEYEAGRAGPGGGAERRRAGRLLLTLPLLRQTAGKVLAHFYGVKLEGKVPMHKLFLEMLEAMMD
# Method in brief: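 Reporter transcripts from ERRa-Gal4 chimera activity measured in transiently transfected human HepG2 cells 24 hours after dosing, using RT-PCR with 6-FAM primer extension, HpaI digestion and capillary electrophoresis; DMSO is baseline.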
# [18] = target: Glucocorticoid receptor (Homo sapiens) (UniProt P04150); test: ATG_GR_TRANS: Attagene TRANS-FACTORIAL HepG2 Assay for human Glucocorticoid Receptor (GR) (AID 2282978; active means hit-call score of the fitted dose curve at least 0.9, where 1 is the maximum;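 further: activators score as hits since higher reporter transcript over DMSO is fitted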); settings: HepG2 Attagene TRANS GR reporter, mRNA transcription
# Glucocorticoid receptor (Homo sapiens), sequence (P04150 whole entry, looked up, the tested form may be a part): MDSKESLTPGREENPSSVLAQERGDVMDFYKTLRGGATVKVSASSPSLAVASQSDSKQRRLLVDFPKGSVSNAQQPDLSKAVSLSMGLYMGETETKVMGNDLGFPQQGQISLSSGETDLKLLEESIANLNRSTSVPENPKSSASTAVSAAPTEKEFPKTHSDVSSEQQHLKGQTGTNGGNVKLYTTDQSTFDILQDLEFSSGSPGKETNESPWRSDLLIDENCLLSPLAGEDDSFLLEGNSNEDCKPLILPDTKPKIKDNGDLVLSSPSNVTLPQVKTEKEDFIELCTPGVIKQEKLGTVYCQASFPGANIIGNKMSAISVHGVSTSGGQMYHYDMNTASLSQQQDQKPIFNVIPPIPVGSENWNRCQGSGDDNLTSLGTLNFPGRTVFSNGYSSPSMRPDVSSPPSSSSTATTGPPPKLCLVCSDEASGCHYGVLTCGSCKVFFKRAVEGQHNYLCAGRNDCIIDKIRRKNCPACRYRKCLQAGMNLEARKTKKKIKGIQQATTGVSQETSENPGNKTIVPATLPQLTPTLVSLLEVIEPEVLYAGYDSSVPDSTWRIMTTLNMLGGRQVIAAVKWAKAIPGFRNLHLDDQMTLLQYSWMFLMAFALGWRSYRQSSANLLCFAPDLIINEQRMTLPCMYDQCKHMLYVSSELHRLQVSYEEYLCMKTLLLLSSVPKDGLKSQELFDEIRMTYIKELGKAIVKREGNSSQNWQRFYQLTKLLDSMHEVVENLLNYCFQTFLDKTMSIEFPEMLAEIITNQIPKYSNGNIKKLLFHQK
# Method in brief: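 Reporter transcript levels, detected by fluorescence after RT-PCR and capillary electrophoresis, served as the endpoint. HepG2 cells bearing transfected GAL4-UAS reporters responsive to NR-GAL4 chimeras were incubated with compound 24 h; DMSO defined baseline.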
# [19] = target: Estrogen-related receptor gamma (Homo sapiens) (UniProt P62508); test: ATG_ERRg_TRANS: Attagene TRANS-FACTORIAL HepG2 Assay for human Estrogen-Related Receptor gamma (ERRg) (AID 2282977; active means hit-call score of the fitted dose curve at least 0.9, where 1 is the maximum;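 further: hits increase reporter signal over DMSO so potencies reflect activators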); settings: HepG2 Attagene TRANS reporter, ERRg transactivation
# Method in brief: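 Exogenous NR-Gal4 chimera activity was assessed in HepG2 cells bearing transfected GAL4-UAS reporters. After 24 h dosing, total RNA underwent RT-PCR, fluorescent primer extension and HpaI digestion before capillary electrophoresis, with gain of signal scored against DMSO.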
structure (smiles),measurement,setting,value
[F][Sn]([c]1ccccc1)([c]1ccccc1)[c]1ccccc1,AC50,[1],0.328 µM (active)
same,AC50,[2],0.303 µM (active)
same,AC50,[3],0.597 µM (active)
same,AC50,[4],0.58 µM (active)
same,outcome,[5],inactive
same,outcome,[6],inactive
same,outcome,[7],inactive
same,AC50,[8],0.332 µM (active)
same,outcome,[9],inactive
same,AC50,[10],0.326 µM (active)
same,outcome,[11],inactive
same,outcome,[12],inactive
Cc1cc(Cl)ccc1OCCCC(=O)O,outcome,[1],inactive
same,outcome,[2],inactive
same,outcome,[13],inactive
same,outcome,[3],inactive
same,outcome,[5],inactive
same,outcome,[6],inactive
same,outcome,[7],inactive
same,outcome,[14],inactive
same,outcome,[10],inactive
same,outcome,[15],inactive
same,outcome,[16],inactive
N#Cc1ccncc1,outcome,[1],inactive
same,outcome,[2],inactive
same,outcome,[3],inactive
same,outcome,[4],inactive
same,outcome,[5],inactive
same,outcome,[6],inactive
same,outcome,[7],inactive
same,outcome,[8],inactive
same,outcome,[9],inactive
same,outcome,[17],inactive
same,outcome,[10],inactive
same,outcome,[15],inactive
same,outcome,[18],inactive
CC1(C)COP(Oc2ccccc2)OC1,outcome,[1],inactive
same,outcome,[2],inactive
same,outcome,[13],inactive
same,outcome,[3],inactive
same,outcome,[5],inactive
same,outcome,[6],inactive
same,outcome,[7],inactive
same,outcome,[8],inactive
same,outcome,[14],inactive
same,outcome,[15],inactive
same,outcome,[19],inactive
same,outcome,[12],inactive
O=c1nc(O)n(Cl)c(=O)n1Cl,outcome,[1],inactive
same,outcome,[2],inactive
same,outcome,[3],inactive
same,outcome,[4],inactive
same,outcome,[5],inactive
same,outcome,[6],inactive
same,outcome,[7],inactive
same,outcome,[17],inactive
same,outcome,[10],inactive
same,outcome,[11],inactive
same,outcome,[15],inactive
same,outcome,[19],inactive
N#CS,outcome,[1],inactive
same,outcome,[2],inactive
same,outcome,[3],inactive
same,outcome,[4],inactive
same,outcome,[5],inactive
same,outcome,[6],inactive
same,outcome,[7],inactive
same,outcome,[8],inactive
same,outcome,[15],inactive
same,outcome,[18],inactive
same,outcome,[16],inactive
CC(C)O.CC(C)O.OCCN(CCO)CCO.OCCN(CCO)CCO.[Ti],outcome,[1],inactive
same,outcome,[2],inactive
same,outcome,[3],inactive
same,outcome,[4],inactive
same,outcome,[5],inactive
same,outcome,[6],inactive
same,outcome,[7],inactive
same,outcome,[14],inactive
same,outcome,[10],inactive
same,outcome,[15],inactive
same,outcome,[16],inactive
CC(=O)CN(CC(C)=O)N=O,outcome,[1],inactive
same,outcome,[2],inactive
same,outcome,[13],inactive
same,outcome,[3],inactive
same,outcome,[6],inactive
same,outcome,[7],inactive
same,outcome,[9],inactive
same,outcome,[17],inactive
same,outcome,[10],inactive
same,outcome,[15],inactive
Clc1ccc(C(Cl)(Cl)Cl)cn1,outcome,[1],inactive
same,outcome,[2],inactive
same,outcome,[3],inactive
same,outcome,[4],inactive
same,outcome,[5],inactive
same,outcome,[6],inactive
same,outcome,[7],inactive
same,outcome,[9],inactive
same,outcome,[10],inactive
same,outcome,[18],inactive
CC(C)(C#N)N=NC(C)(C)C#N,outcome,[1],inactive
same,outcome,[2],inactive
same,outcome,[13],inactive
same,outcome,[3],inactive
same,outcome,[5],inactive
same,outcome,[6],inactive
same,outcome,[7],inactive
same,outcome,[14],inactive
same,outcome,[10],inactive
same,outcome,[11],inactive
same,outcome,[18],inactive
same,outcome,[16],inactive
